# Measured values: PubChem BioAssay (NCATS)
# Values joined by “and” are separate entries in the source; they are usually repeats but may differ in a detail not shown here. Equal values may be shown once. Records with an inconclusive call do not appear. Active and inactive are the calls of the source. The call rests on the fitted dose curve; in most records, active means well fitted cell-killing curve with a large enough effect; inconclusive means small, poorly fitted or top-dose-only effect, or effect the other way; inactive means no such curve, though single readings can be large or run the other way.
# Experiment: Viability qHTS for spleen associated tyrosine kinase inhibitor (SYKi) naive MV4-11 cells (AID 1963823); further: nearly all actives have a fitted effect of over 40% in size
# Settings: MV4-11 AML viability, CellTiter-Glo luminescence, 72 h; series mostly up to 45 µM; viability (% of control): at the top concentration
# From the text: Department of Medicine, Hematology/Oncology
# University Hospital Frankfurt, Germany.
# Trials have shown promising clinical activity of the selective SYK inhibitor entospletinib in patients with high expressing HOXA9/MEIS1 acute leukemias. As the development of resistance mechanisms is a common problem in the use of targeted drugs, we performed a chemical library screen to identify drug sensitivities in SYK inhibitor resistant AML cells. […] Glucocorticoids are potent immunosuppressants which work in part by inhibiting the transcription of cytokine genes.
# Described herein is a viability screen to look for activity in the SYK inhibitor naive cell line against four NCATS compound libraries (MIPE 5.0, NPC, NPACT, and Kinase) totaling 11372 compounds. Active hits were reacquired for confirmation and further secondary assay testing.
# SEQUENCE No. (e.g., 1, 2, 3, etc.); […] (e.g., Cells, Incubation, Reagent, etc.); VALUE; DESCRIPTION.
# 1; Media; 2uL; white, solid-bottom Corning assay plate.
# 2; Compounds; 23nL; Echo acoustic dispenser.
# 3; Cell; 5uL; 500 cells per well.
# 4: Incubation; 72hr; 37 C, 5% CO2, 95% humidity.
# 5; Reagent; 3uL; CellTiter-Glo reagent (Promega).
# 6; Incubation; 10min; room temperature.
# 7; Detection; Luminescence; ViewLux plate reader (PerkinElmer).
# NOTES (numbers refer to Sequence numbers above
# 1. Quantitative high-throughput screening (qHTS) of small molecule compounds was conducted on naive SYKi MV4-11 cell line.
# 2. Twenty-three nanoliter of small molecule compounds were added to each assay plates using the Echo acoustic dispenser (Beckman Coulter).
# 3. Cells were seeded into the assay plates at a final density of 500 cells in 5uL of media per well using the Multi-drop Combi dispenser.
# 4. Plates were covered with stainless steel gasketed lids and incubated for 72 hours at standard cell culture conditions.
# 5. Viability was assessed by adding 3uL of CellTiter-Glo detection reagent (Promega).
# 6. Plates were covered with gasket lids and incubated for 10 minutes at room temperature.
# 7. Luminescence was measured on a ViewLux plate reader (PerkinElmer).
# Potency means the concentration at half of the fitted maximal effect.
Compound,Potency,viability (% of control)
CN(C)CC[C@H](CSc1ccccc1)Nc1ccc(S(=O)(=O)NC(=O)c2ccc(N3CCN(Cc4ccccc4-c4ccc(Cl)cc4)CC3)cc2)cc1[N+](=O)[O-],0.148 µM (active),–
O=C(Nc1cccnn1)N1CCC(=Cc2cccc(Oc3ccc(C(F)(F)F)cn3)c2)CC1,7.42 µM (active),–
CC1(C)S[C@@H]2[C@H](NC(=O)[C@H](N)c3ccc(O)cc3)C(=O)N2[C@H]1C(=O)O,–,87.5% (inactive)
CC(=O)NCCCS(=O)(=O)O,–,76.3% [at 17.3 µM] (inactive)
CC(=O)Nc1ccc(S(=O)(=O)Nc2cc(C)on2)cc1,–,100% (inactive)
C#CCN(C)Cc1ccccc1,–,60.3% (inactive)
CCn1c(-c2nonc2N)nc2cnc(Oc3cccc(NC(=O)c4ccc(OCCN5CCOCC5)cc4)c3)cc21,517 nM (active) and 934 nM (active),–
C[C@]12CC[C@@H]3c4ccc(O)cc4C[C@@H](CCCCCCCCCS(=O)CCCC(F)(F)C(F)(F)F)[C@H]3[C@@H]1CC[C@@H]2O (stereo not given in full),–,16.2% (inactive)
N#CC1(c2ccc(NC(=O)c3cccnc3NCc3ccncc3)cc2)CCCC1,2.31 µM (active),–
C[C@]12CCC(=O)C=C1CC[C@@H]1[C@@H]2CC[C@@]2(C)[C@H]1CC[C@]2(O)C(=O)CO,–,71.6% (inactive)
CN1C[C@H]2c3ccccc3Oc3ccc(Cl)cc3[C@@H]2C1,26.6 µM (active),–
OC1(c2ccc(Cl)c(C(F)(F)F)c2)CCN(CCCC(c2ccc(F)cc2)c2ccc(F)cc2)CC1,2.66 µM (active) and 3.66 µM (active),–
O=C(CCCCCCC(=O)Nc1ccccc1)NO,1.64 µM (active) and 1.48 µM (active),–
COc1ccc(CCCN2CCC(COC(c3ccccc3)c3ccccc3)CC2)cc1,10.3 µM (active),–
C[C@@H]1O[C@@H](O[C@H]2[C@@H](OC(=O)[C@]34CCC(C)(C)CC3C3=CCC5[C@@]6(C)C[C@H](O)[C@H](O[C@@H]7O[C@H](C(=O)O)[C@@H](O)[C@H](O)[C@H]7O)[C@@](C)(C(=O)O)C6CC[C@@]5(C)[C@]3(C)CC4)OC[C@H](O)[C@@H]2O)[C@H](O)[C@H](O)[C@H]1O[C@@H]1OC[C@@H](O)[C@H](O)[C@H]1O (stereo not given in full),–,77.1% [at 9.25 µM] (inactive)
COc1cc2ncnc(N3CCC(Oc4cnc5ccccc5n4)C3)c2cc1OC (stereo not given),0.58 µM (active),–
Cc1cc(C)nc(NS(=O)(=O)c2ccc(NC(=S)NC(=O)COc3ccc(Br)cc3Cl)cc2)n1,–,83.1% (inactive)
COc1ccc(C(=O)N2CCN(CC(=O)N3CCOCC3)CC2)cc1,–,93.1% (inactive)
COc1ccc(OC)c(C(O)CNC(=O)CN)c1 (stereo not given),–,62% (inactive)
Nc1ccc(S(=O)(=O)Nc2nccs2)cc1,inactive,–

Compound,Potency,viability (% of control)
C=CC(C)(C)c1[nH]c2ccccc2c1C[C@@H]1NC(=O)[C@H](Cc2c[nH]c3ccccc23)NC1=O,–,68% [at 17.3 µM] (inactive)
Nc1ccc(/C=C/c2ccc(N)cc2S(=O)(=O)O)c(S(=O)(=O)O)c1,–,106% [at 0.588 µM] (inactive)
COc1cc(C2c3cc(O)c(OC)cc3CC(CO)C2CO)ccc1O (stereo not given),–,94.2% (inactive)
CCc1cc(CC[C@]2(C3CCCC3)CC(O)=C(Cc3nc4nc(C)cc(C)n4n3)C(=O)O2)cc(CC)n1,10.3 µM (active),–
O=C(O)CCc1cccc(O)c1O[C@@H]1O[C@H](CO)[C@@H](O)[C@H](O)[C@H]1O,–,78.4% (inactive)
CC(C(=O)O)c1ccc2c(c1)Cc1cccnc1O2 (stereo not given),–,81% (inactive)
O=C1CCC(N2C(=O)c3ccccc3C2=O)C(=O)N1 (stereo not given),inactive,–
COc1c2c(c(C)c3c1C(=O)OC3)OC1(C)CC(O)C34OC(OC)(CC(OC(C)=O)C3(C)C1C2)OC4(C)C (stereo not given),–,75.8% [at 17.3 µM] (inactive)
COc1ccc(C[C@H](C)NC[C@@H](O)c2ccc(O)c(NC=O)c2)cc1,–,78.1% (inactive)
COc1cc2c3cc1Oc1cc(ccc1O)C[C@@H]1c4c(cc(OC)c(O)c4Oc4ccc(cc4)C[C@@H]3N(C)CC2)CC[N+]1(C)C,–,100% (inactive)
CC(=O)OC[C@@]12[C@H](O)C[C@]3(C)C(=CCC4[C@@]5(C)CC[C@H](O[C@@H]6O[C@H](C(=O)O)[C@@H](O[C@@H]7O[C@H](CO)[C@@H](O)[C@H](O)[C@H]7O)[C@H](O)[C@H]6O[C@@H]6O[C@H](CO)[C@@H](O)[C@H](O)[C@H]6O)[C@](C)(CO)C5CC[C@]43C)[C@@H]1CC(C)(C)[C@@H](OC(C)=O)[C@@H]2O (stereo not given in full),–,96.3% [at 9.25 µM] (inactive)
CN(Cc1ccc(/C=C/C(=O)NO)cc1)CC12CC3CC(CC(C3)C1)C2,0.296 µM (active),–
C=C1C(=O)O[C@@H]2C3=C(C)CCC[C@]3(C)CC[C@@]12O,1.64 µM (active),–
COc1c(C(CC(C)C)OC(C)=O)ccc(Oc2c(O)cc(C)cc2/C=C/C(C)=O)c1C(=O)O (stereo not given),–,50.6% [at 17.3 µM] (inactive)
O=C(O)CCCC[P+](c1ccccc1)(c1ccccc1)c1ccccc1,–,70.9% (inactive)
CC[C@@]1(O)C[C@H](O[C@H]2C[C@H](N(C)C)[C@H](O[C@H]3C[C@H](O)[C@H](O[C@H]4CCC(=O)[C@H](C)O4)[C@H](C)O3)[C@H](C)O2)c2c(cc3c(c2O)C(=O)c2c(O)cccc2C3=O)[C@@H]1C(=O)OC,1.66 µM (active),–
CC1(C)C[C@H](O)C[C@@]2(C)OC(=O)C=C12,–,58.1% [at 91.9 µM] (inactive)
CC1OC(OC2C(OC3C(O[C@H]4CC[C@@]5(C)C(CC[C@]6(C)C5C(=O)CC5=C7CC(C)(C)CC(O)[C@]7(C)CC[C@]56C)C4(C)C)OC(C(=O)O)C(O)C3O)OCC(O)C2O)C(O)C(O)C1O (stereo not given in full),–,77.2% [at 9.25 µM] (inactive)
C=C1/C(=C/C=C2\CCC[C@]3(C)[C@@H]([C@@H](C)OCCC(O)(CC)CC)CC[C@@H]23)C[C@@H](O)C[C@@H]1O,–,7.66% (inactive)
C[C@@H]1C[C@H]2[C@@H]3C[C@H](F)C4=CC(=O)C=C[C@]4(C)[C@@]3(F)[C@@H](O)C[C@]2(C)[C@@]1(O)C(=O)CO,0.335 µM (active),–
